Results as given in PubChem BioAssay AID743279 (National Center for Advancing Translational Sciences (NCATS), 2014).
The campaign covered roughly 360,000 compounds. About 17,000 (4.7%) were called active. Roughly 5% stayed inconclusive and do not appear here. This excerpt belongs to a sample that is enriched for actives. Values without a mark were called inactive. Cut-off read from the data, not from the text of the source: active = activity change below about -50%; inconclusive = mostly about -30% to -49%; inactive = weaker than that.
% is set by controls: 0 for no effect and ±100 for the full control effect.

Test: qHTS for Inhibitors of Inflammasome Signaling: IL-1-beta AlphaLISA Primary Screen
Conditions: THP-1 LPS/ATP IL-1B secretion, 16 h; at 57.5 µM, hits give low values
Outline: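 THP-1 cells pretreated 1 hr with compounds (up to 57.5 uM final), then stimulated with LPS (250 ng/mL final) plus ATP (1.25 mM final); secreted IL-1B measured by AlphaLISA after 16 hr, decreased signal indicating inhibition.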
With `CC1(C)CC(=O)C=C(c2ccc(COC(=O)c3cc(F)cc(F)c3)cc2)C1=O` the activity change was 16.9%. Work on `CCC(=O)c1ccc(OCC(O)CN2CCN(c3cccc(C(F)(F)F)c3)CC2)cc1` (centres undefined) yielded an activity change of -11.4%. In the case of `Cc1cc2nc(-c3ccco3)c(Cc3cccc(F)c3)n2c(C)c1Br`, the activity change is reported as 5.29%. `O=C(c1cccs1)C1C(c2ccc(Br)cc2)NC(=S)NC1(O)C(F)(F)F` (centres undefined) gave an activity change of -6.17%. With `O=S(=O)(c1ccc(Br)cc1)c1nc(-c2ccccc2)oc1NCc1cccnc1` the activity change was -18.2%. Compound `Cc1ccc(NC(=O)c2cc(-c3ccccc3O)n[nH]2)cc1C` has an activity change of -6.84%. `CC(C(=O)NC1CCS(=O)(=O)C1)N1C(=O)/C(=C/c2ccc(Cl)cc2)SC1=S` (centres undefined) gave an activity change of -3.39%. For `O=C(NCc1ccccc1)C1c2ccccc2OCC(=O)N1CCCN1CCOCC1` (centres undefined), the activity change was 89.8%. In the case of `CCOC(=O)CSc1nncc2ccc(OC)c(OC)c12`, the activity change is reported as -8.55%. In the case of `Cc1cccc(CN2CCN(C3CN(Cc4cn(Cc5ccccc5F)nn4)S(=O)(=O)C3)CC2)c1` (centres undefined), the activity change is reported as 4.26%. `CCS(=O)(=O)N1CCN(C(=O)c2cccs2)CC1` showed an activity change of 38.7%. With `O=c1[nH][nH]c2c1[C@H](c1ccc(Cl)cc1)O[C@H](CCc1ccccc1)C2` the activity change was -5.73%. For `COc1ccc(-c2nc3cc(C)ccn3c2NC2CCCCC2)cc1SC1CCCCC1`, the activity change was -85% (active). With `COc1ccc(OC)c(Nc2nc(-c3ccc(O)c(O)c3)cs2)c1` the activity change was -70% (active). `COc1ccc(C(=O)Nc2ccc3nc(N4CCCCC4)cc(C)c3c2)cc1OC` showed an activity change of 30.7%. For `Cc1cccc(CS(=O)(=O)c2ncc(Cl)c(C(=O)Nc3ccc(F)cc3)n2)c1`, the activity change was -93.5% (active). In the case of `CCCCn1c(N)c(N(CCOC)C(=O)CSCC(=O)Nc2cccc(C)c2)c(=O)[nH]c1=O`, the activity change is reported as 9.86%. With `CN1CCN(c2ccc([N+](=O)[O-])c(Sc3nc4ccccc4[nH]3)c2)CC1` the activity change was -26.9%. For `CCOCCCN(C)C1CCN(C(=O)c2oc3ccccc3c2NC(=O)COc2cccc(C)c2)CC1`, the activity change was -84% (active). For `Nn1c(SCC(=O)Nc2nccs2)nnc1-c1ccco1`, the activity change was -6.29%. With `Cc1ccc(SC(CC(=O)c2ccc(C(C)(C)C)cc2)C(=O)O)cc1` (centres undefined) the activity change was -93.8% (active). With `Cc1cc(C)nc(SCC(=O)N(C)C)n1` the activity change was 0%. For `CCCCNC(=O)C[C@@H]1C[C@@]2(C(=O)OCC)CCC=C2N(Cc2ccco2)C1=O`, the activity change was 14.5%. For `Cc1cc([N+](=O)[O-])c(=O)[nH]c1C`, the activity change was 26.9%.
